Screening results from PubChem.
DT40 TDP1 CPT = DT40-hTDP1 cell growth loss with CPT | Potency, µM (series often up to 46.2 µM), without a hit: at the top dose activity change, negative = growth inhibition, usual class: inhibitors | chicken DT40 Tdp1-/-;hTDP1 cells + 20 nM CPT, ATP luminescence, 48 h | 420,000 tested, 12% active; further: on the % scale 0 is the no-effect control and ±100 the full control effect; nearly all actives have a fitted effect of over 55% in size
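Chicken DT40 Tdp1-/- cells stably complemented with human TDP1 were seeded at 400 cells/well in medium containing 20 nM camptothecin, exposed to pin-transferred compounds, and grown at 37 °C for at least 48 hr. Viability was read as ATP luminescence.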
TDP1 block = inhibitors of human tyrosyl-DNA phosphodiesterase TDP1. Q9NUW8. recombinant TDP1, AlphaScreen DNA substrate cleavage. Potency, µM (titrated, usually from 130 µM), without a hit: top-dose activity change, negative = inhibition, hits mostly inhibitors. 350,000 tested, 0.28% active; further: on the % scale 0 is the no-effect control and ±100 the full control effect; nearly all actives have a fitted effect of over 40% in size
Target sequence (Q9NUW8 whole entry, looked up): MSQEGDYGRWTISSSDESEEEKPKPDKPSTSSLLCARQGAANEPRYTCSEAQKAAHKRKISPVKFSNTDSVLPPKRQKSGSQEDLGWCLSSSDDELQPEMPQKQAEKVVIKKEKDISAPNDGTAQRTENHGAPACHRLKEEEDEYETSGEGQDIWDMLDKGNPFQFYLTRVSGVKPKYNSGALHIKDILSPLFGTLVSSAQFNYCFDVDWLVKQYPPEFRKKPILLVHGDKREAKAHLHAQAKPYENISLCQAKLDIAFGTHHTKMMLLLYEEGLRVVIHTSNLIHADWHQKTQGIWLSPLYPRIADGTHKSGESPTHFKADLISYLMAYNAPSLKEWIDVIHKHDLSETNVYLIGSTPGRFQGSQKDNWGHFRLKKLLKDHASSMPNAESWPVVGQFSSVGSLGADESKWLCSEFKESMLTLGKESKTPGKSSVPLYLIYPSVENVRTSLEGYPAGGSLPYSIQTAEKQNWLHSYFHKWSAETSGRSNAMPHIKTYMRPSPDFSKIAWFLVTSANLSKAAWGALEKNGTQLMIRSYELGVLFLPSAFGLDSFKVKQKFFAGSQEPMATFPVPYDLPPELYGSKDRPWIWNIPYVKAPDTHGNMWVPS
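Steps: enzyme plus compound, 15 min RT; add biotin/phosphotyrosine-FITC oligonucleotide (15 nM final), react 5 min; add donor/acceptor beads (10 ug/ml final), 10 min; read AlphaScreen. Tdp1 at 1 nM final.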
ClpP mod = qHTS Assay for Activators of ClpP; ATP-dependent Clp protease proteolytic subunit (Bacillus subtilis (strain 168)), P80244; Potency, µM (highest dose often 57.5 µM), for inactives: at the highest dose activity change, negative = active; 340,000 tested, 1.9% active; purified B. subtilis ClpP, FRET peptide cleavage, 20 min; active means well fitted falling curve with a large enough effect; inconclusive means small, poorly fitted or top-dose-only effect; inactive means no such curve, though single readings can be large or run the other way; further: the source files actives as falling curves though it sought activators and does not explain the sign; nearly all actives have a fitted effect of over 65% in size
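ClpP 10 microg/mL final, pH 8 Tris/KCl buffer with BSA, glycerol, Tween-20; compound pinned in; FRET-FV substrate; RT 20 min; Ex320/Em430; ΔFRET vs ADEP 5.8 microM, DMSO, no enzyme.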
DT40 TDP1 no CPT = qHTS for Inhibitors of human tyrosyl-DNA phosphodiesterase 1 (TDP1): qHTS in cells in absence of CPT. DT40 Tdp1-/- hTDP1 cells, no CPT, ATP luminescence, 48 h. 420,000 tested, 15% active. Potency, µM (highest dose often 46.2 µM), for the others: top-dose activity change, negative = growth inhibition, hits mostly inhibitors. AID 686978, 2013; further: on the % scale 0 is the no-effect control and ±100 the full control effect; nearly all actives have a fitted effect of over 55% in size
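Stably hTDP1-transfected Tdp1-null chicken DT40 cells were treated with library compounds minus camptothecin and grown for at least 48 hr at 37 °C, after which cellular ATP was quantified by luminescence.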
The depositor's hits bear a star; ? = inconclusive; / = no result shown; [ ] = remark or other dose. Compounds with a hit are over-represented: about 17% of the library has one in this group of screens. Unless noted, the call rests on the fitted dose curve; in most records, active means well fitted curve in the direction sought with a large enough effect; inconclusive means small, poorly fitted or top-dose-only effect, or another doubt; inactive means no such curve, though single readings can be large; an effect the other way counts as inactive or inconclusive. Potency means the concentration at half of the fitted maximal effect.

SMILES | DT40 TDP1 CPT | TDP1 block | ClpP mod | DT40 TDP1 no CPT
CCC(C)Nc1ccc(NC(C)CC)cc1 (stereo unspecified) | 4.1µM* | 12% | -2% | -86%
Cc1ccc(-c2csc(N3CCN(c4cc5c(cc4Cl)nc(-c4ccncc4)n5CCN4CCCCC4)CC3)n2)cc1 | ? | / | -29% | ?
Cc1cccc(-c2cc3nc4c(c(N5CCOCC5)n3n2)CCCC4)c1 | 18µM* | -12% | ? | 23µM*
COc1ccc([N+](=O)[O-])cc1NS(=O)(=O)c1ccc(Cl)c(C(=O)Nc2sc3c(c2C#N)CCCCC3)c1 | / | -1% | / | /
O=c1c2c(nc3cc(-c4cccc(Cl)c4)[nH]n13)CCC2 | ? | 0% | 28µM* | ?
COc1ccc(OC)c(CNC(=O)CN2CC(C)Sc3ccccc32)c1 (stereo unspecified) | / | 9% | -1% | /
N#CC1(c2ccccc2)CCN(S(=O)(=O)c2ccc(OC(F)(F)F)cc2)CC1 | -22% | / | 1% | 15µM*
COc1ccc(NC(=O)Cn2c(=O)cc(C)c3c(C)nn(C)c32)cc1 | ? | -2% | 1% | 3.3µM*
CCOc1cc2c(C#N)c(N(CC)CC)nc(N)c2c(N)n1 | ? | / | 5% | 16µM*
Cc1ccc(CSCc2ccc(C(=O)NC3CC3)o2)cc1 | ? | 3% | -1% | 23µM*
COc1ccc(C[C@H]2CN3C(=NC[C@H]3Cc3ccccc3)N2CCNC(=O)CCC2CCCCC2)cc1 | ? | 0% | -2% | 26µM*
CCCCn1nnnc1C(c1ccnc2ccccc12)N1CCN(C/C=C/c2ccccc2)CC1 (stereo unspecified) | 21µM* | / | 0% | 21µM*
C/C=C/C=N/Nc1nc(-c2ccc([N+](=O)[O-])cc2)cs1 | ? | 8% | -4% | 23µM*
COc1cc(NC(=O)c2ccc(Br)o2)ccc1NC(=O)C(C)C | -8% | 0% | 3% | -17%
Cc1ccc(F)cc1C(=O)N1CCCC1(C)C(=O)NCC(C)C (stereo unspecified) | 0% | / | 1% | -10%
CNc1ccccc1C(C)(C)c1cc(-c2ccc(F)cc2)no1 | -28% | 5% | -2% | ?
CCN(C(=O)C1CCN(c2nc(-c3ccc(OC)cc3)no2)CC1)c1ccc(OC)cc1 | ? | / | 0% | 16µM*
CC(=O)Nc1cccc(NC(=O)c2ccc(C(=O)Nc3cccc(NC(C)=O)c3)nc2)c1 | 1% | -8% | / | -25%
Cc1ccc(Nc2nc(-c3sc(NC(=O)c4cccc(Cl)c4)nc3C)cs2)cc1 | / | 6% | / | /
O=C(Nc1ccc(Br)cc1F)N1CC=C(c2c[nH]c3ccccc23)CC1 | 0.65µM* | 3% | -9% | 0.58µM*
COC(=O)N1CCC[C@@]2(CCN(C(=O)Nc3ccccc3)C2)C1 | 10% | / | / | -4%
CC(=O)C1=C(c2ccc(Cl)c(Cl)c2)N(C(C)=O)n2c(C)nnc2S1 | 2.9µM* | 0% | -6% | 4.1µM*
C/C(=N\NC(=O)c1cccc(N/N=C(\C)c2ccncc2)c1)c1ccncc1 | 21µM* | 6% | -1% | ?
COc1ccc(NC(=S)N2CCc3ccccc3C2)cc1 | -8% | 2% | 2% | ?
CCOC(=O)N1CCC(NC(=O)c2cc(C(=O)NC3CCN(Cc4ccccc4)CC3)ccc2CO)CC1 | 1.8µM* | 4% | / | -24%
SMILES | DT40 TDP1 CPT | TDP1 block | ClpP mod | DT40 TDP1 no CPT
CCCCOC(=O)c1ccc(-c2ccc(/C=N/NC(=S)NCC)o2)cc1 | 5.8µM* | 5% | -4% | 7.3µM*
Cc1c(C(=O)Nc2ccc(F)c(Cl)c2)sc2nc3n(c(=O)c12)CCC3 | ? | -14% | -1% | ?
Cc1ccc2c(C)c(C(=O)NCC(c3ccc(Cl)cc3)N3CCOCC3)oc2c1 (stereo unspecified) | 15µM* | 2% | 0% | 12µM*
CCOc1ccc(NC(=O)c2oc3ccccc3c2NC(=O)Cc2ccc(OC)c(OC)c2)cc1 | ? | 1% | 131% | ?
CC1CCCC(NC(=O)c2ccc3c(c2)OCO3)C1C (stereo unspecified) | ? | 3%[0.505 µM] | / | ?
COc1ccc(Br)cc1C=NNS(=O)(=O)c1ccc(C)cc1 | ? | / | -1% | 7.3µM*
Cc1ccc(Cl)cc1NC(=O)COC(=O)c1ccccc1O | -2% | 3% | 7% | 21%
Cc1c(C(=O)N2CCC(C)CC2)oc2ccc3c(c12)C(O)CC1(CCCCC1)O3 (stereo unspecified) | 16µM* | 2% | -4% | ?
CC1(C)CC(=O)C2=C(C1)OC(N)=C(C#N)C2C#Cc1ccccc1 (stereo unspecified) | 5.2µM* | -4% | 4% | 4.6µM*
COc1ccccc1CC(=O)c1ccccc1OC | -14% | / | / | -29%
COc1cccc(N2CCN(C(=O)CCCn3c(=O)[nH]c4ccc(Br)cc4c3=O)CC2)c1 | 21µM* | 12% | 2% | 6.5µM*
COc1cccc(CNc2nc3ccccc3n2C(C)C)c1O | 21µM* | / | / | ?
COc1ccc(CCN2CC(C(=O)NCCc3ccc(C(F)(F)F)cc3)CCC2=O)cc1 (stereo unspecified) | ? | 1% | 2% | ?
COc1ccc(/C=N/NC(=O)c2cc(OC)c(OC)c(OC)c2)cc1CN1CCc2cc(OC)c(OC)cc2C1C (stereo unspecified) | ? | 3% | 0% | ?
COc1ccc(Nc2nc(N3CCOCC3)nc(N3CCOCC3)n2)cc1 | -23% | / | -3% | ?
CC(C)(C)c1ccc(C(=O)Cn2nc(C(=O)O)c3ccccc3c2=O)cc1 | ? | 4% | -3% | ?
Cc1cc(=O)[nH]c(SCc2ccc(Cl)cc2Cl)n1 | -19% | / | 0% | 23µM*
COCCN(Cc1ccccc1)C(=O)c1cccc(S(=O)(=O)N2CCN(Cc3ccccc3)CC2)c1 | ? | / | -6% | 18µM*
CCn1ccc2cc(S(=O)(=O)N3CCC(C(=O)NCC(C)c4ccccc4)CC3)ccc21 (stereo unspecified) | 23µM* | 8% | -8% | ?
COc1ccc(NC(=O)CCn2nc(-c3ccccc3OC)c3c(C)cc(C)nc32)cc1 | ? | 5% | ? | 21µM*
CCOC(=O)C1C(=O)NC(C(=O)OCC)(C(=O)OCC)C1C(C)CC (stereo unspecified) | 5% | / | / | 1%
CN(C)S(=O)(=O)c1ccc2c(c1)N(CC(=O)NCc1cccc(Br)c1)C(=O)CS2 | ? | -3% | 1% | ?
O=C(NCCc1ccccn1)C1CC12CCN(C(=O)c1ccccc1Cl)CC2 (stereo unspecified) | 3% | / | / | 6%
CC(C)CCNC(=O)CCSCCC(=O)NCCC(C)C | 10% | 2% | -5% | 0%
Cc1cc(C)c2cc(CN(CCN3CCCC3)C(=O)Nc3ccc(F)cc3)c(=O)[nH]c2c1 | 15µM* | -10% | -22% | 21µM*
CCOC(=O)C1CCN(CC(=O)Nc2cc(S(=O)(=O)N3CCCCC3)ccc2Cl)CC1 | 21µM* | 2% | -3% | 21µM*
COc1ccc(CN(Cc2cc3ccc(C)cc3[nH]c2=O)Cc2nnnn2C2CCCC2)cc1 | ? | 4% | -2% | 18µM*
